Screens (PubChem BioAssay)
This is a sample that favours compounds with a hit; in the whole collection about 6.5% have one here.
IL-1B inflam inh = inhibitors of inflammasome signaling (IL-1 beta secretion); THP-1 LPS/ATP IL-1B secretion, AlphaLISA, 16 h; hits give low values; activity change, % at 57.5 µM; 360,000 tested, 4.7% active; AID 743279; in the data active = activity change below about -50%; inconclusive = mostly about -30% to -49%
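Secreted IL-1B measured by AlphaLISA bead assay after 16 h compound exposure of THP-1 cells; compounds (final up to 57.5 uM) added 1 h before LPS (250 ng/mL) and ATP (1.25 mM) stimulation; lower signal means less secretion.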
Giardia kill = kills Giardia lamblia; AID 540267; Giardia lamblia trophozoite viability; activity change, % at 7.66 µM, hits read low; 340,000 tested, 0.15% active; in the data active = activity change below about -80%; inconclusive = between about -30% and that limit;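 also: parasites exposed to compound for two days anaerobically before the ATP read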
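Media and compound were dispensed first, then trophozoites at 100 cells/well; plates sat 48 hrs at 37 deg C without oxygen before ATP luminescence reagent was added and read after 15-30 min at room temperature.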
HepG2 tox = HepG2 cytotoxicity, counter-screen for TGF-b inhibitors; HepG2 CAGA-GFP viability, ATP luminescence, 18 h; Potency, µM (doses to about 46.1 µM), usual class: cytotoxic; 410,000 tested, 0.76% active; AID 588856
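CellTiter-Glo luminescence gave cytotoxicity after 18 hours at 37 degrees C. The cells were HepG2 CAGA-GFP in 1% FBS DMEM, stimulated with 500 pg/mL TGF-beta after compound addition. %Activity was normalised to no-cell wells (complete cell-killing) and DMSO (no toxicity), and curves were fitted and classified.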
HT1080-NT tox = kills 2HG-producing HT-1080-NT fibrosarcoma cells; HT-1080-NT fibrosarcoma viability, CellTiter-Glo ATP luminescence, 48 h; Potency, µM (highest dose often 46.1 µM), usual class: cytotoxic; 360,000 tested, 1.6% active;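 also: NT is the 2HG producing partner of a matched IDH1 knockdown line; nearly all actives have a fitted effect of over 55% in size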
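Fibrosarcoma NT cells, 750 per well in 5% FBS RPMI, were exposed to compound for 48 hours. Viability: CellTiter-Glo luminescence.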
TGFb inhibitor = inhibitors of TGF-b signaling; 410,000 tested, 1.2% active; HepG2 CAGA-GFP TGF-b/SMAD3 reporter, GFP fluorescence, 18 h; TGF-beta stimulated, 500 pg/mL final; AID 588855; Potency, µM (top dose mostly 46.1 µM), actives largely listed as inhibitors; also: nearly all actives have a fitted effect of over 65% in size
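Cell-based qHTS in HEPG2 carrying a CAGA-GFP Smad reporter; compounds added before 500 pg/mL final TGF-beta, 18 h incubation at 37 degrees C, GFP fluorescence quantified per cell by imaging cytometry.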
HT1080 IDH1KD tx = toxicity to HT-1080 IDH1 knockdown cells (counter line) | Potency, µM (top dose mostly 46.1 µM), actives largely listed as cytotoxic | 360,000 tested, 2% active | HT-1080 IDH1 knockdown viability, ATP luminescence, 48 h
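HT-1080-IDH1KD cells (IDH1 knocked down), 750/well in RPMI with 5% FBS, treated with compound 48 h at 37 degrees C. Viability by CellTiter-Glo luminescence, normalised to DMSO and no-cell wells; concentration-response curves classed.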
Each line names hits and unclear results; the compound was inactive in the other large screens. Unless noted, calls follow the shape of the dose curve; as a rule, active = well fitted curve in the direction sought with a large enough effect; inconclusive = small, poorly fitted or top-dose-only effect, or another doubt; inactive = no such curve, though single readings can be large; an effect the other way counts as inactive or inconclusive.

O=C(NCCCC1CCCC1)C1CCC(=O)N(Cc2ccc(Cl)cc2)C1 (stereo not drawn)	IL-1B inflam inh -69
C(=C1c2ccccc2-c2ccccc21)c1ccccn1	HT1080 IDH1KD tx inconclusive
CCSc1nc(-c2ccccc2)c(-c2ccccc2)n1CC(O)CO (stereo not drawn)	none
CCC(c1nc2ccccc2[nH]1)n1c(=O)c(-c2ccco2)nc2ccccc21 (stereo not drawn)	IL-1B inflam inh -65.5 (no result: Giardia kill, HepG2 tox, TGFb inhibitor)
Cc1cccc(C)c1NC(=O)CN(C)C(=O)C1CCN(c2ncnc3sc(C)c(C)c23)CC1	none
CCc1ccc(-c2cc(C(=O)N/N=C/c3c[nH]c4ccccc34)[nH]n2)cc1	IL-1B inflam inh -53, HT1080-NT tox 5.2µM, TGFb inhibitor inconclusive, HT1080 IDH1KD tx 3.7µM
COc1cc2c(cc1OC)C(O)C(O)(CO)C(C(=O)O)C2c1cc(OC)c(OC)c(OC)c1 (stereo not drawn)	none
O=C1COc2cc(S(=O)(=O)CCC(=O)N3CCN(c4ccccc4F)CC3)c(Cl)cc2N1	none (no result: IL-1B inflam inh, Giardia kill, HT1080-NT tox, HT1080 IDH1KD tx)
COc1ccc(S(=O)(=O)N2CCN(C/C=C/c3ccccc3)CC2)cc1F	IL-1B inflam inh -65
CN1CCCC1CCOC(C)(c1ccccc1)c1ccc(Cl)cc1 (stereo not drawn)	IL-1B inflam inh inconclusive, HepG2 tox 11µM, HT1080-NT tox 16µM, TGFb inhibitor inconclusive, HT1080 IDH1KD tx inconclusive
O=C(CCl)N1CCN(C(=O)C2COc3ccccc3O2)CC1 (stereo not drawn)	IL-1B inflam inh -95, HT1080-NT tox inconclusive, HT1080 IDH1KD tx 23µM
CC(C)CCNC(=O)C(=O)Nc1ccc2c(c1)N(S(=O)(=O)c1cccs1)CCC2	HT1080-NT tox 3.3µM, HT1080 IDH1KD tx 2.6µM
CN(C)c1ccc(C(=S)N2CCN(C(=S)Nc3ccccc3)CC2)cc1	none
Cc1cccc(NS(=O)(=O)c2ccc3oc(=O)ccc3c2)c1C	none
COc1ccc(NC(=O)CSc2c3c(nc4cc(Cl)ccc24)CCCC3)cc1OC	IL-1B inflam inh -103.2, HT1080-NT tox inconclusive, TGFb inhibitor inconclusive, HT1080 IDH1KD tx inconclusive
NC(CCc1ccccc1)c1csc(Nc2ccc(C(F)(F)F)cn2)n1 (stereo not drawn)	TGFb inhibitor inconclusive, HT1080 IDH1KD tx inconclusive (no result: Giardia kill)
Cc1cc(/C=c2/sc3nc4ccccc4n3c2=O)c(C)n1-c1ccccn1	IL-1B inflam inh -58, Giardia kill inconclusive
COc1ccc(Cl)cc1NS(=O)(=O)c1cccc(C(=O)NCC(C)(C)N2CCOCC2)c1	none
CN(C(=O)Cn1c(=O)n(CCC(=O)NCc2ccc3c(c2)OCO3)c(=O)c2sccc21)c1ccccc1	none (no result: IL-1B inflam inh, Giardia kill, HT1080-NT tox, HT1080 IDH1KD tx)
CCOc1cc(CN2CCN(c3cccc(C(F)(F)F)c3)CC2)ccc1OC	IL-1B inflam inh -56, TGFb inhibitor inconclusive
COc1cc2c(cc1OC)C(C)N(Cc1ccc3c(c1)OCO3)CC2 (stereo not drawn)	none
Cc1ccc(S(=O)(=O)N2[C@@H](c3ccc(Cl)cc3)C(C(=O)O)=CC[C@H]2c2ccc(C(C)C)cc2)cc1	TGFb inhibitor inconclusive
Cc1c(O)ccc(C(=O)CN2CCN(Cc3ccc4c(c3)OCO4)CC2)c1O	none
CC(C)(C)NCC(O)(c1ccc(Cl)cc1)c1ccc(Cl)cc1	HT1080-NT tox 13µM, TGFb inhibitor inconclusive, HT1080 IDH1KD tx 15µM
CCC1CCCCN1CC(=O)Nc1cc(C)nn1-c1nc(C)cc(C)n1 (stereo not drawn)	HT1080-NT tox 3.5µM, TGFb inhibitor inconclusive, HT1080 IDH1KD tx 4.5µM
O=C(Nc1ccc(CN2CCOCC2)cc1)c1ccc(N2CCCC2)c([N+](=O)[O-])c1	IL-1B inflam inh -72
Cc1ccc(CN2C(=O)NC(Cc3c[nH]c4ccccc34)C2=O)cc1 (stereo not drawn)	none
COc1ccc(CC(N)c2csc(NC(=O)c3cccs3)n2)cc1 (stereo not drawn)	TGFb inhibitor 14µM (no result: Giardia kill)
CCOC(=O)c1cnc2ccc(OCC)cc2c1N1CCN(c2ccccc2OC)CC1	IL-1B inflam inh -55, HT1080-NT tox inconclusive, TGFb inhibitor inconclusive, HT1080 IDH1KD tx inconclusive
